Screening results deposited in PubChem BioAssay by National Center for Advancing Translational Sciences (NCATS).
Only some compounds are listed: those with a hit (about 7.3% of all), similar ones and a draw of the others.
Rab9 prom act – activates the Rab9 promoter. Huh7 Rab9 promoter-luciferase reporter, luminescence, 24 h. 320,000 tested, 2.8% active. Potency, µM (series often up to 9.22 µM), for inactives: at the highest dose activation, negative = inhibition, actives largely listed as activators. AID 485297; note: % of control where 0% means no effect; nearly all actives have a fitted effect of over 60% in size
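Promoter activation is measured as luciferase luminescence in Huh7 cells stably transfected with a Rab9 promoter–luciferase construct, following 24 h compound exposure at 37 °C and 10 min reagent incubation at ambient temperature.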
NPC1 promoter act – activates the NPC1 promoter | Huh7 NPC1 promoter luciferase reporter, 24 h | Potency, µM (doses to about 9.22 µM), without a hit: at the highest dose activation, usual class: activators | 320,000 tested, 2.4% active | AID 485313; note: % of control where 0% means no effect; nearly all actives have a fitted effect of over 60% in size
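NPC1 promoter–luciferase Huh7 cells; 24 h compound; luminescence.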
ELG1 genotoxic – inducers of genotoxicity in HEK293T ELG1-luciferase cells; HEK293T ELG1-luciferase reporter, luminescence, 16 h; Potency, µM (highest dose often 46 µM), without a hit: at the top dose activity change, positive = activation, usual class: activators; 330,000 tested, 1.3% active; note: % of control where 0% means no effect; nearly all actives have a fitted effect of over 60% in size
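Genotoxic stress is detected as increased luminescence from luciferase-tagged ELG1 in HEK293T cells, measured with ONE-Glo after a 16 hr treatment at 37 °C.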
FLuc modulator – inhibits or activates purified firefly luciferase, miR-21 counter-screen. P08659. purified FLuc, Km substrates, luminescence inhibition. Potency, µM (series often up to 57.5 µM), for inactives: top-dose activity change, negative = inhibition, usual class: inhibitors. 360,000 tested, 6.9% active. AID 588342;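 note: plate controls were vehicle for no effect and reference inhibitor for full effect; nearly all actives have a fitted effect of over 55% in size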
Target sequence (P08659 whole entry, looked up): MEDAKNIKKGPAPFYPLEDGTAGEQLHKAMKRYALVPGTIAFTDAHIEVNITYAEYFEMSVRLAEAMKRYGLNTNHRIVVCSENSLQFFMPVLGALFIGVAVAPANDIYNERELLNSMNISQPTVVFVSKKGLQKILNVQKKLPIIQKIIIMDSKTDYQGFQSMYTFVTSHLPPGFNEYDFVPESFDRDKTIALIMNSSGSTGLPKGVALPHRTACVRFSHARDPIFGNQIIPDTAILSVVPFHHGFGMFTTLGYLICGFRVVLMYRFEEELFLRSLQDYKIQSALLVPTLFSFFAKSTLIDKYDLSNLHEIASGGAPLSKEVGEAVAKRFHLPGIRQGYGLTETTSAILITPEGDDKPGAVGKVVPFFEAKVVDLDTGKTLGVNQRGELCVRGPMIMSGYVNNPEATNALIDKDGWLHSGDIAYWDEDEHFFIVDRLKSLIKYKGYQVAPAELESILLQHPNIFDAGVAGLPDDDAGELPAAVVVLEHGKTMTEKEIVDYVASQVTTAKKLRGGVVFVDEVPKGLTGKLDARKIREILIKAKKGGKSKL
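Biochemical qHTS of compounds, final roughly 60 µM downward over six points, against 10 nM purified firefly luciferase using Km concentrations of substrates (10 uM D-luciferin, 10 uM ATP) in Tris acetate pH 7.5 buffer; luminescence output.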
SMN2 splice up – increases expression of the SMN2 splice variant | AID 1458 | Potency, µM (top dose mostly 46.1 µM), inactives show at the highest dose activity change, positive = activation, actives largely listed as activators | 210,000 tested, 2.8% active | HEK293 SMN2-luciferase splicing reporter, luminescence, 30-36 h; note: % of control where 0% means no effect; nearly all actives have a fitted effect of over 55% in size
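qHTS luciferase splicing reporter: luminescence rises when SMN2 exon 7 is included in transfected HEK293 cells. Compound exposure lasted 30-36 h at 37C, with 4.5 mM final sodium butyrate as control, followed by a ONE-Glo read.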
KinaseGlo FLuc – counter-screen: inhibitors of Kinase-Glo firefly luciferase. Potency, µM (highest dose often 38.3 µM), for inactives: at the highest dose activity change, negative = inhibition, usual class: inhibitors. 200,000 tested, 0.28% active. Q27757. AID 1379. Kinase-Glo luciferase, ATP luminescence, 8 min; note: % is set by controls: 0 for no effect and ±100 for the full control effect; nearly all actives have a fitted effect of over 60% in size
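Inhibition of Kinase-Glo luciferase light generation was assessed at 10 uM ATP in pH 7.2 imidazole buffer, with luminescence measured after eight minutes at ambient temperature.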
Starred values were filed as active, the others as inactive; ! = not active in a repeat; [ ] = another dose, or the depositor's remark. Calls come from the whole dose curve; as a rule, active = well fitted curve in the direction sought with a large enough effect; inconclusive = small, poorly fitted or top-dose-only effect, or another doubt; inactive = no such curve, though single readings can be large; an effect the other way counts as inactive or inconclusive. Potency is the fitted concentration of half-maximal effect.

`Cc1ccc(S(=O)(=O)c2cn(C)c3cc(N4CCCCCC4)c(F)cc3c2=O)cc1` gave FLuc modulator 4%.
For COc1cccc(/C=N/NC(=O)c2cccc3ccccc23)c1 the results were Rab9 prom act -2%, NPC1 promoter act 10%, ELG1 genotoxic -6% and FLuc modulator -11%.
For COc1ccc(C2=NC(c3ccccc3)=Nc3ccc(C)cc3N2)cc1 the results were FLuc modulator inconclusive and SMN2 splice up 12%.
Screening C=CCN=Cc1c(C)[nH]n(-c2ccccc2)c1=O returned Rab9 prom act 3.5µM*, NPC1 promoter act 29%, ELG1 genotoxic 14%, FLuc modulator inconclusive, SMN2 splice up inconclusive and KinaseGlo FLuc -1%.
For CC(=O)c1ccc(NC(=O)c2cnn(-c3cccc(F)c3)c2-n2cccc2)cc1 the results were FLuc modulator -13%.
Cc1ccc(NC(=O)Cn2c(=O)nc(-c3ccccc3F)c3cc(Cl)ccc32)c(Br)c1 was read as FLuc modulator 4% and SMN2 splice up 3%.
Screening Cc1ccc2nc(-c3ccc(NC(=O)CN4CCN(c5ccccn5)CC4)cc3)sc2c1 returned Rab9 prom act inconclusive, NPC1 promoter act inconclusive, ELG1 genotoxic inconclusive and FLuc modulator 11µM*.
Screening O=C(Nc1ccc(Cl)c([N+](=O)[O-])c1)Nc1nc2ccccc2s1 returned Rab9 prom act 17%, NPC1 promoter act 18%, ELG1 genotoxic -5% and FLuc modulator inconclusive.
For O=C(CSc1nnc2ccccn12)c1ccc(Cl)cc1 the results were Rab9 prom act 3.5µM*, NPC1 promoter act 23%, ELG1 genotoxic inconclusive, FLuc modulator inconclusive, SMN2 splice up -8% and KinaseGlo FLuc -2%.
Cc1ccc(OCc2cc(C(=O)N3CCN(c4ccccc4)CC3)no2)cc1C was read as Rab9 prom act 2µM*, NPC1 promoter act 2.5µM*, ELG1 genotoxic 3.7µM* and FLuc modulator 6µM*.
CN1CCN(c2ccc(NC(=O)c3sc4ccccc4c3Cl)cc2)CC1 was read as Rab9 prom act 1µM*, NPC1 promoter act 2.5µM*, ELG1 genotoxic inconclusive, FLuc modulator 1.9µM*, SMN2 splice up 3% and KinaseGlo FLuc 1%.
Screening CC1=NC(=O)C(N=Nc2cccc(C(=O)O)c2)N1c1ccccc1 (stereo unspecified) returned Rab9 prom act 1.3µM*, NPC1 promoter act inconclusive, ELG1 genotoxic inconclusive, FLuc modulator 0.43µM*, SMN2 splice up 0.5µM* and KinaseGlo FLuc -4%.
For Cc1ccccc1Nc1oc(-c2ccccc2)nc1-c1cccs1 the results were SMN2 splice up 5% and KinaseGlo FLuc -4%.
For CCc1ccccc1N(CC)C(=O)c1cc2c(s1)-c1ccccc1SC2 the results were FLuc modulator -10% and SMN2 splice up -18%.
COC(=O)c1cccc(NC(=O)NC(=O)c2ccccc2Cl)c1 was read as Rab9 prom act 0.35µM*, NPC1 promoter act 1.3µM*, ELG1 genotoxic inconclusive and FLuc modulator 11µM*.
For CCCCC(CC)CNC(=O)c1ccc(Cn2c(=O)[nH]c3cc(OC)c(OC)cc3c2=O)cc1 (stereo unspecified) the results were FLuc modulator 3% and SMN2 splice up -6%.
CCOc1ccc(N2Nc3n[nH]c(N)c3N2)cc1 was read as Rab9 prom act inconclusive, NPC1 promoter act inconclusive, ELG1 genotoxic inconclusive, FLuc modulator 19µM*, SMN2 splice up inconclusive and KinaseGlo FLuc -3%.
COc1ccc(-c2nc(SCC(=O)Nc3cc(C)on3)n[nH]2)cc1 was read as Rab9 prom act 1%, NPC1 promoter act 0%, ELG1 genotoxic 11%, FLuc modulator 21µM*, SMN2 splice up -11% and KinaseGlo FLuc -4%.
Screening Cc1scc(C(=O)N/N=C/c2ccco2)c1C returned Rab9 prom act 2.8µM*, NPC1 promoter act inconclusive, ELG1 genotoxic inconclusive, FLuc modulator 11µM*, SMN2 splice up 11µM* and KinaseGlo FLuc 0%.
Cc1cccc(N=Nc2c(O)[nH]c3ccc(Br)cc23)c1 was read as Rab9 prom act 23%, NPC1 promoter act inconclusive, ELG1 genotoxic inconclusive and FLuc modulator 15µM*.
For CC(=O)Nc1ccc(C(=O)CSc2nnc3cc(C)c4ccccc4n23)cc1 the results were FLuc modulator -3%.
Cc1scc(C(=O)N/N=C/c2ccsc2)c1C was read as Rab9 prom act 2.8µM*, NPC1 promoter act inconclusive, ELG1 genotoxic 10µM*, FLuc modulator 2.1µM*, SMN2 splice up 18µM* and KinaseGlo FLuc -5%.
CCN(CC)S(=O)(=O)c1cccc(NC(=O)/C=C/c2ccc([N+](=O)[O-])cc2)c1 was read as Rab9 prom act -3%, NPC1 promoter act -1%, ELG1 genotoxic -1%, FLuc modulator -16%, SMN2 splice up -13% and KinaseGlo FLuc 4%.
Cc1cc(N2CCN(c3ccccc3F)CC2)nc2cc(O)ccc12 was read as Rab9 prom act 10%, NPC1 promoter act 3%, ELG1 genotoxic 7%, FLuc modulator 15µM*, SMN2 splice up -15% and KinaseGlo FLuc 0%.
For CCc1nnc2c3ccccc3nc(N3CCN(c4cc(C)ccc4C)CC3)n12 the results were FLuc modulator 6%.
`COc1cc(/C=N/N(C)C)ccc1OC(=O)c1cccs1` gave Rab9 prom act 10%, NPC1 promoter act -6%, ELG1 genotoxic 8%, FLuc modulator 27µM*, SMN2 splice up 2% and KinaseGlo FLuc 1%.
For CNC(=O)C1CCC(Cn2c(=O)c3sccc3n(CC(=O)Nc3cc(F)ccc3F)c2=O)CC1 (stereo unspecified) the results were FLuc modulator 6%.
For Clc1cccc(CNCCCSc2nnnn2-c2ccccc2)c1 the results were FLuc modulator -2%.
`O=[N+]([O-])c1ccc(N/N=C/c2cccc(O)c2O)c(S(=O)(=O)N2CCOCC2)c1` gave Rab9 prom act -23%, NPC1 promoter act -13%, ELG1 genotoxic -9%, FLuc modulator -2%, SMN2 splice up 13% and KinaseGlo FLuc -3%.
Screening Cc1cccc(Cn2c(=O)n(Cc3ccccc3)c(=O)c3sc4ccccc4c32)c1 returned FLuc modulator 1% and SMN2 splice up 10%.
Screening CCc1ccccc1NC(=O)Cn1cc2c(n1)CCC(C)C2 (stereo unspecified) returned FLuc modulator -7% and SMN2 splice up -18%.
